These results are taken from ChEMBL document CHEMBL4808148, “HDAC6 screening dataset using tau-based substrate in an enzymatic assay yields selective inhibitors and activators” (2021).

Assay [1] concerns the target T1, Protein deacetylase HDAC6 (Homo sapiens) (UniProt Q9UBN7).
T1 sequence (whole entry): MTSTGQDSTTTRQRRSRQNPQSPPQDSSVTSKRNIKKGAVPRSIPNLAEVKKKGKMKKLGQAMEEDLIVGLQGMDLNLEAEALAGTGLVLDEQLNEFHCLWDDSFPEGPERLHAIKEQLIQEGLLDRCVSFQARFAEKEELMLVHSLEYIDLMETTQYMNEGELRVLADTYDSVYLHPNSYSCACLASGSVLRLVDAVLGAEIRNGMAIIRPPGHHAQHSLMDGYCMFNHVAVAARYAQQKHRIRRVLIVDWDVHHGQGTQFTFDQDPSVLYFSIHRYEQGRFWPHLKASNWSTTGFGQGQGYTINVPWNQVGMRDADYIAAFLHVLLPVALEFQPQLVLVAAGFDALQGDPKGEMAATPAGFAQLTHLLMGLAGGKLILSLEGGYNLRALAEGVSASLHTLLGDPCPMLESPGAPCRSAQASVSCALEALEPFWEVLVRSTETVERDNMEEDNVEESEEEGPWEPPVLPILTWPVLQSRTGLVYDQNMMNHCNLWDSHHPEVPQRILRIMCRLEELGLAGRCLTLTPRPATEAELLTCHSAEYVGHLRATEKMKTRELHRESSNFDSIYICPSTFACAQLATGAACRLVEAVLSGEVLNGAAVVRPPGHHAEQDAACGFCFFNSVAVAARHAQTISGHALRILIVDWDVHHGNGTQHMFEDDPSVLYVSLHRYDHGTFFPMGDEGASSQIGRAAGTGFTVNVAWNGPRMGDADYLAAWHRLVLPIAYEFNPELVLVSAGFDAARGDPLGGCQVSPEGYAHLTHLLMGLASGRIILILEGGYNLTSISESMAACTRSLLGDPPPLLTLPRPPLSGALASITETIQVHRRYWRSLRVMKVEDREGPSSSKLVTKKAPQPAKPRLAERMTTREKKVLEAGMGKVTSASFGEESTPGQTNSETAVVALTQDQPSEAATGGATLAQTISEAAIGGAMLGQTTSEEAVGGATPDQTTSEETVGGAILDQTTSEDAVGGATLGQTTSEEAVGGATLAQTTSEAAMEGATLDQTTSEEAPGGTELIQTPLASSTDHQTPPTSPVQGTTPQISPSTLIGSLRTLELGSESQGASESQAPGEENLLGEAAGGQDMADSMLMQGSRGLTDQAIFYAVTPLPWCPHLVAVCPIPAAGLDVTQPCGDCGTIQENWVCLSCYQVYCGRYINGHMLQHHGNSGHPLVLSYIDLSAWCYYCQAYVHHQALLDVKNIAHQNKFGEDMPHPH
As to conditions: at 10 µM.

The target of assay [2] is Protein deacetylase HDAC6 (Homo sapiens) (UniProt Q9UBN7). As to conditions: at 10 µM. The source holds these as a separate data set.

Where “and” joins values, the source holds several entries; their conditions need not be identical. Equal entries are not always repeated. Among all 5,600 compounds or so, about 150 (2.7%) showed an effect of 50% or more. This is one part of a sample in which strong results are shown more often than they occur. Positions of bridges follow the written chain, without caps; N, C: chain ends. Non-standard residues stand in square brackets, D forms with d. Residues, ends and D or L forms follow the SMILES beside them. *: point of attachment. NMeF = CN[C@@H](Cc1ccccc1)C(=O)O; X4 = CCC(C)C(N)C1=NC(C(=O)*)CS1; dOrn = NCCC[C@@H](N)C(=O)O

Consider `O=C(/C=C/c1cccc(F)c1)NC1CC1`, for which the inhibition in assay [1] is 8.47%.

Regarding `N=C(N)Nc1ccc(C(=O)Oc2ccc3cc(C(=N)N)ccc3c2)cc1`, the inhibition in assay [1] was 98.3%.

As for `COCCN1CCN(Cc2ccc(-c3n[nH]c4c3C(=O)c3c(NC(=O)NN5CCOCC5)cccc3-4)cc2)CC1`, the inhibition in assay [1] is -4.17%.

Turning to `N=C(Nc1ccccc1)c1cccs1`, the inhibition in assay [1] turned out to be 14.8%.

Take `NC[C@@H]1O[C@H](O[C@H]2[C@@H](O)[C@H](O[C@@H]3[C@@H](O)[C@H](N)C[C@H](N)[C@H]3O[C@H]3O[C@H](CO)[C@@H](O)[C@H](O)[C@H]3N)O[C@@H]2CO)[C@H](N)[C@@H](O)[C@@H]1O`: the inhibition in assay [1] is 80.2%.

As to `C=CC(C)(O)CC[C@@H]1[C@@]2(C)CCCC(C)(C)C2CC[C@@]1(C)O` (stereo partly drawn), the inhibition in assay [1] worked out at -4.8%.

In the case of `O=C(O)c1ccccc1O`, in assay [1], the inhibition is 3.65%.

With `CCC(=O)NO`, in assay [1], the inhibition was 44.5%.

Take `CS(=O)(=O)c1ccc(-c2cn3ccccc3n2)cc1`: in assay [1], the inhibition is 78.9%.

With `CC(=O)NS(=O)(=O)c1ccc(NC(=O)c2ccccc2C(=O)O)cc1`, the inhibition in assay [1] is -6.68%.

For the molecule `CN(C)CCCSc1ccccc1NC(=O)/C=C/c1ccccc1`, the inhibition in assay [1] amounted to 92.4%.

`C#CC1(OCC(O)CN2CCN(c3cccc(C(F)(F)F)c3)CC2)CCCCC1` (stereo not drawn): the inhibition in assay [1] amounted to 3.19%.

Take `CC(=O)OC[C@H](N)C(=O)O`: in assay [1], the inhibition was 3.65%.

With `C[C@H]1NC(=O)NC1=O`, in assay [1], the inhibition is 0.16%.

Turning to `CCC(=O)O[C@]1(C(=O)COC(C)=O)CC[C@H]2[C@@H]3C[C@H](C)C4=CC(=O)C=C[C@]4(C)[C@H]3[C@@H](O)C[C@@]21C`, in assay [1], the inhibition was 1.57%.

For the molecule `COc1cc(C(=O)NCCCCCC(=O)O)cc(OC)c1OC`, the inhibition in assay [1] came out at -4.19%.

As for `O=C(O)c1ccccc1NCCc1ccccc1`, in assay [1], the inhibition was 7.74%.

As for `C[C@H]1N=C(N(C)C)N=C(N)N1`, in assay [1], the inhibition came to -1.55%.

`CNC(=O)c1cccc2cc(Oc3ccnc4cc(OCC5(N)CC5)c(OC)cc34)ccc12`: the inhibition in assay [1] is 11.4%.

As to `CNC(=O)c1ccccc1Nc1nc(Nc2ccc3c(c2OC)CCC[C@H](N2CCN(CCO)CC2)C3)ncc1Cl`, the inhibition in assay [1] was 83%.

As for `CN1CCN(Cc2ccc(Nc3ncc(Cl)c(Nc4ccccc4S(=O)(=O)N(C)C)n3)cc2)CC1`, in assay [1], the inhibition was -1.57%.

With `CC(C)(CCCCCC(O)CCCCCC(C)(C)C(=O)O)C(=O)O`, the inhibition in assay [1] turned out to be 1.13%.

With `O=C1C[C@@]2(C(=O)N1)C(=O)N(Cc1ccc(Br)cc1F)C(=O)c1cccn12`, in assay [1], the inhibition was found to be -2.35%.

In the case of `O=C(CC1CC(c2ccc(F)cc2F)=NO1)N1CCOCC1` (racemic), the inhibition in assay [1] stood at 64.3%.

As for `C[C@]12CC[C@@H](O)C[C@@H]1CC[C@@H]1[C@@H]2CC[C@]2(C)C(c3ccccc3)=CC[C@@H]12`, the inhibition in assay [1] worked out at -2.46%.

As for GADOBUTROL, CHEMBL2218860, the inhibition in assay [2] was 27.5%.

In the case of `O=C(N[C@H]1CCN(C(=O)c2cc(C(F)(F)F)cc(C(F)(F)F)c2)[C@H](Cc2ccc(Cl)cc2)C1)c1ccnc2ccccc12`, in assay [1], the inhibition was found to be -1.37%.

With `CC(C)Oc1ccc(-c2nn([C@@H](C)c3oc4ccc(F)cc4c(=O)c3-c3cccc(F)c3)c3ncnc(N)c23)cc1F`, in assay [1], the inhibition is 2.17%.

As for `CCC(CC)O[C@@H]1C=C(C(=O)O)C[C@H](N)[C@H]1NC(C)=O`, the inhibition in assay [1] was 0.57%.

Turning to `O=C1NN(C(=O)Nc2ccc(Br)cc2)[C@@H](c2ccccc2)[C@@H]1c1ccccc1`, in assay [1], the inhibition is 13.1%.

As for `CN1CCN(c2cccc(Nc3nc4c(-c5ccc(S(C)(=O)=O)cc5)cccn4n3)c2)CC1`, the inhibition in assay [1] was -1.82%.

For the molecule `Cc1cc(O)c2c(c1)C(=O)c1cc(O)cc(O)c1C2=O`, in assay [1], the inhibition was 90.2%.

For the molecule `O=c1c(O)c(-c2ccc(O)c(O)c2)oc2cc(O)cc(O)c12`, the inhibition in assay [1] was 49.9%.

In the case of `O=C(NNc1ccccc1)c1ccncc1`, the inhibition in assay [1] stood at -5.35%.

For the molecule `Cc1cn2c(N)c(Cl)cc(C(=O)NCC3CCN(CC(C)C)CC3)c2n1`, the inhibition in assay [1] came out at 4.88%.

Take `COc1cc(OC)c(/C=C2/C(=O)Nc3ccccc32)c(OC)c1`: the inhibition in assay [1] is -2.63%.

For the molecule `c1ccc(-c2cnn3cc(-c4ccc(OCCN5CCOCC5)cc4)cnc23)cc1`, the inhibition in assay [1] stood at 78.4%.

`CN(C)c1cc(CNCC(C)(C)C)c(O)c2c1C[C@H]1C[C@H]3[C@H](N(C)C)C(O)=C(C(N)=O)C(=O)[C@@]3(O)C(O)=C1C2=O`: the inhibition in assay [1] is -4.38%.

Take `c1cnc(NCc2ccc(CNc3ncccn3)cc2)nc1`: the inhibition in assay [1] is 0.03%.

Turning to `COC(=O)C1=C(C)N(C)C(C)=C(C(=O)OC)C1c1ccc(C(F)(F)F)cc1`, the inhibition in assay [1] is 1.92%.

Turning to `N#Cc1cc(-c2n[nH]c(-c3ccncc3)n2)ccn1`, in assay [1], the inhibition came out at 61.8%.

For the molecule `Cc1cc(O)cc2c1O[C@@](C)(CCC[C@@H](C)CCC[C@@H](C)CCCC(C)C)CC2`, the inhibition in assay [1] came to -3.19%.

Take `O=C(O)c1cc(O)c(O)c(O)c1`: the inhibition in assay [1] stood at -7.85%.

In the case of `c1ccc(CCNc2nc(-c3ccccc3)cs2)cc1`, the inhibition in assay [1] worked out at 83.7%.

Turning to `CCC(C)C(N)C1=NC(C(=O)N[C@@H](CC(C)C)C(=O)N[C@H](CCC(=O)O)C(=O)N[C@H](C(=O)N[C@H]2CCCCNC(=O)[C@H](CC(N)=O)NC(=O)[C@@H](CC(=O)O)NC(=O)[C@@H](Cc3cnc[nH]3)NC(=O)[C@@H](Cc3ccccc3)NC(=O)[C@@H]([C@H](C)CC)NC(=O)[C@@H](CCCN)NC2=O)[C@@H](C)CC)CS1` (stereo partly drawn) (X4-L[dE]IK[dOrn][dI][dF][dH][dD]N; lactam 4-C), the inhibition in assay [1] came out at 25.1%.

Regarding `CC(C)Oc1ccc(-c2cnc3c(-c4ccnc5ccccc45)cnn3c2)cc1`, the inhibition in assay [1] is -1.97%.

Consider `O=C(Oc1ccccc1)c1ccccc1O`, for which the inhibition in assay [1] amounted to 59.6%.

As for `Cc1ccc(-c2nn(C(C)(C)CNC(=O)c3ncccc3C)c3ncnc(N)c23)cc1`, the inhibition in assay [1] is 6.88%.

Turning to `CSCC[C@H](NC(=O)[C@H](CC(C)C)NC(=O)[C@@H](Cc1c[nH]c2ccccc12)NC(=O)[C@H](Cc1ccccc1)N(C)C(=O)[C@@H](Cc1c[nH]c2ccccc12)NC(=O)[C@@H](N)CCCNC(=N)N)C(N)=O` (H-R[dW][NMeF][dW]LM-NH2), the inhibition in assay [1] was -6.35%.

As for `O=C(O)c1cc(/N=N/c2ccc(O)c(C(=O)O)c2)ccc1O`, the inhibition in assay [1] came to 95.1%.

As to `COC(=O)c1cc(OC)c2c(c1-c1c(CO)cc(OC)c3c1OCO3)OCO2`, in assay [1], the inhibition is -0.94%.

For COLISTIN SULFATE, CHEMBL6067482, in assay [2], the inhibition is -5.33% and -3.72%.

Take `O=C(O)c1ccccc1S`: the inhibition in assay [1] was -3.38%.

The inhibition is the drop in the measured response relative to a control, in per cent.
